SMILES strings stand for the structures. The campaign covered roughly 340,000 compounds. About 2,100 (0.62%) were called active.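 The calls were made as follows: active = first-screen hits whose inhibition reached a set limit at any dose in the follow-up dose series; inconclusive = inhibition above the set first-screen limit but never retested; inactive = the rest.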 Not all results are given here. Entries with a potency or affinity are not part of this list.

This experiment deals with Rac GTPase-activating protein 1 (Homo sapiens) (UniProt Q9H0H5). The experiment is described as follows: MgcRacGAP GTPase-activating activity inhibitors, confirmation, biochemical, ADP Hunter fluorescence, primary and confirmatory (AID 624330).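 Also: fluorescence reports GDP produced by GAP-driven GTP hydrolysis.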 To be noted: MgcRacGAP-stimulated Rac1 GTP hydrolysis, at 30 µM, stronger effect = higher value, GST-tagged Rac1 F28L mutant substrate.
Chain of Rac GTPase-activating protein 1 (Homo sapiens) (Q9H0H5 whole entry, looked up): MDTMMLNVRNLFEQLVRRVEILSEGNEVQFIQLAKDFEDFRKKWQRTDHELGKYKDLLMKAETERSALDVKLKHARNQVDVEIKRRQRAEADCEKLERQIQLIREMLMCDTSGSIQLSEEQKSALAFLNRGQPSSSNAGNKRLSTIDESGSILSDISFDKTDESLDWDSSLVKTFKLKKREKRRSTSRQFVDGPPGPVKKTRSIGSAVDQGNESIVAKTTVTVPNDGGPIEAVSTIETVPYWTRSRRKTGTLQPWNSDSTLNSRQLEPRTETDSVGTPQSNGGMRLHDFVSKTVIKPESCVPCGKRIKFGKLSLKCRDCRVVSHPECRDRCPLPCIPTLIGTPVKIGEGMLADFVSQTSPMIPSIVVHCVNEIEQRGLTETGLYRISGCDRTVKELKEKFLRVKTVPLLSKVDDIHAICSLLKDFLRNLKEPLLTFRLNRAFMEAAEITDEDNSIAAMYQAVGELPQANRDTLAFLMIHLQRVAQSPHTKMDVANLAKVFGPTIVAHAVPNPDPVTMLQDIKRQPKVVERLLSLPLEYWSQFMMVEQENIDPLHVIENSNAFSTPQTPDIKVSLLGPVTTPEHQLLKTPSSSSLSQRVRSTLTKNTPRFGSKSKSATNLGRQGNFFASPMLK
As for `C#CCOCCOCCOCCNc1nc(N2CCN(C(=O)CCCCCCCCCCNC(=O)[C@@H](CCC(=O)O)n3cc(CCCCCN)nn3)CC2)nc(N2CCN(C(=O)CCCCCCCCCCNC(=O)[C@@H](CCC(=O)O)n3cc(CCCCCN)nn3)CC2)n1`, the inhibition is 0.63% (inactive). With `CCn1c(C)nc2c(C)[n+](CC(=O)c3ccc(Br)cc3)ccc21` the figure was 8.56% (inactive); with `CSc1nnc2ccc(-c3ccccn3)nn12`, -3.72% (inactive); with `COc1ccc(NC2CCCN(C(=O)c3cccc(C)n3)C2)cc1OC` (configuration not stated), 26.1% (inactive).

In the case of `COc1cccc(/C=N/Nc2ncnc3c2ncn3Cc2ccccc2)c1O`, the inhibition is 7.53% (inactive). With `Oc1cccc(/C=N/Nc2ncnc3c2ncn3Cc2ccccc2)c1` the figure was 15.2% (inactive); with `COc1cccc(C2C(C(=O)c3cccs3)=C(O)C(=O)N2CCN2CCOCC2)c1OC` (configuration not stated), 10.9% (inactive). Take `Cc1cn([C@H]2C[C@H](O)[C@@H](CNCc3ccccc3)O2)c(=O)[nH]c1=O`: the inhibition was 7% (inactive). With `O=c1ccn([C@@H]2O[C@H](CNCC3=Cc4cc(O)ccc4OC3)[C@@H](O)[C@H]2O)c(=O)[nH]1` the figure was 20% (inactive). With `COC(=O)c1ccc(CNC(=O)C2CCC(=O)N(CCc3ccccc3)C2)cc1` (configuration not stated) the figure was 6.06% (inactive). With `Cn1c(=O)c([N+](=O)[O-])c(NCc2ccccc2Cl)c2ccccc21`, the inhibition was 8.45% (inactive). With `O=c1/c(=C\c2ccc3c(c2)OCO3)sc2n1CCCN=2` the figure was 8.3% (inactive).

For the compound `O=c1/c(=C\c2ccc(F)cc2)sc2n1CCCN=2`, the inhibition is -5.16% (inactive). With `O=c1/c(=C/c2ccc([N+](=O)[O-])cc2)sc2n1CCCN=2` the figure was 9.61% (inactive); with `CN(C)c1ccc(/C=c2\sc3n(c2=O)CCCN=3)cc1`, 9.18% (inactive); with `COc1ccc(CCNS(=O)(=O)c2cn(C)c(=O)n(C)c2=O)cc1OC`, -1.5% (inactive). With `CCc1ccccc1NC(=O)NCc1ccccn1` the figure was 7.56% (inactive); with `Cc1ccc(C)c2c1cc(C)c1nnc(SCC(=O)Nc3nc4c(s3)CCCC4)n12`, 6.82% (inactive). With `CC1=NN(c2cccc(F)c2)C(=O)/C1=C/c1ccc(N(C)C)cc1` the figure was 4.18% (inactive); with `CCOC(=O)CC1=NN(c2ccccc2)C(=O)/C1=C\c1ccc(N(C)C)cc1`, 12% (inactive); with `CN(C)c1ccc(/C=C2\CCCc3c2nc2ccccc2c3C(=O)O)cc1`, 28.8% (inactive). Regarding `CCOC(=O)C1=NN(c2ccccc2)C(=O)/C1=C\c1ccc(N(C)C)cc1`, the inhibition was 14.6% (inactive). With `CN(C)c1ccc(/C=C/c2nc3ccccc3c(=O)n2-c2ccc(C(=O)O)cc2)cc1` the figure was 21.8% (inactive); with `CN(C)c1ccc(/C=C2\SC(=O)N(CC(O)Cn3c4ccccc4c4ccccc43)C2=O)cc1` (configuration not stated), 9.97% (inactive). As for `CN(C)c1ccc(/C=C2\CCCCC2=O)cc1`, the figure is 22% (inactive); as for `CC(=O)N1/C(=C/c2ccc(N(C)C)cc2)C(=O)c2ccccc21`, 10.6% (inactive). With `Cc1ccc(/C=C/C(=O)OCC(=O)NCCN2C(=O)CSC2=O)o1` the figure was 5.03% (inactive). Turning to `Cc1nc(CNC(=O)C2CCC(=O)N(CCc3ccc(Cl)cc3)C2)sc1C` (configuration not stated), the inhibition was 10.8% (inactive).

On to `COc1cc(/C=N/Nc2nc(Nc3ccccc3)nc(N3CCOCC3)n2)ccc1OC(=O)c1ccco1`, for which the inhibition was 8.66% (inactive). As for `CN(C)c1ccc(-c2n(C)c3ccccc3[n+]2C)cc1`, the figure is 3.74% (inactive); as for `CN(c1ccc(Cl)cc1)c1cc(=O)n(C)c2ccccc12`, -1.02% (inactive). With `Cc1ccc(NC(=O)c2cccc(Oc3ccc([N+](=O)[O-])cc3)c2)c(C(=O)O)c1` the figure was 7.38% (inactive).

For `O=C(Nc1ccc([N+](=O)[O-])cc1)c1cccc([N+](=O)[O-])c1`, the inhibition is 16.6% (inactive). As for `Cc1cc(NC(=O)CN2C(=O)NC(C)(CC(C)C)C2=O)no1` (configuration not stated), the figure is 3.59% (inactive).

Consider `COc1ccc(C(=O)O)cc1NC(=S)NC(=O)/C=C/c1ccc(C(C)C)cc1`, for which the inhibition was 14.7% (inactive).

Consider `CCOC(CN=c1nc(N(C)C)ss1)OCC`, for which the inhibition is 30.1% (inactive).

Regarding `COC(=O)c1cc(=O)n(Cc2cccs2)c(=NCc2cccs2)s1`, the inhibition was 3.47% (inactive). As for `Cc1cc(C2(O)C(=O)Nc3ccccc32)ccc1F` (configuration not stated), the figure is -6.52% (inactive); as for `COc1cccc(-c2cc(C(F)(F)F)n3nc(C(=O)Nc4c(C)n(C)n(-c5ccccc5)c4=O)cc3n2)c1`, 7.24% (inactive). With `O=C(Nc1ccccc1Cl)c1ccc(C(=O)Nc2ccccc2Cl)cc1` the figure was 3.72% (inactive); with `O=C(Nc1ccccc1Cl)Nc1ccccc1Cl`, 10.3% (inactive); with `Cc1n[nH]c(C)c1N1C(=O)c2cccc3cc(Br)cc(c23)C1=O`, 15.9% (inactive). As for `O=C(N/N=C/c1ccc(F)cc1)c1ccccc1`, the figure is 5.65% (inactive); as for `O=C(N/N=C/c1ccccc1)c1ccc(-c2ccccc2)cc1`, 5.75% (inactive). Take `O=C(NCc1ccccc1)C1Cc2ccccc2CN1C(=O)c1ccco1` (configuration not stated): the inhibition was 6.98% (inactive).

With `COc1cc(/C=N/O)cc(Br)c1OCc1ccc(Cl)cc1`, the inhibition is 0.88% (inactive). With `CCCCN(C(=O)Cn1nnc2ccccc21)C(C(=O)NCCOC)c1cccs1` (configuration not stated) the figure was 9.34% (inactive).

`O=C(O)c1ccccc1Nc1ccc([N+](=O)[O-])c2nonc12`: the inhibition is 5.2% (inactive). With `O=[N+]([O-])c1ccc(O)c2cccnc12`, the inhibition was 5.34% (inactive).

For `CS(=O)(=O)c1ccc(C(=O)Nc2ccc(S(=O)(=O)N3CCCCC3)cc2)cc1`, the inhibition was 3.97% (inactive). With `Nc1nc2ccc([N+](=O)[O-])cc2[nH]1` the figure was 0.04% (inactive); with `O=c1[nH]c2cc([N+](=O)[O-])ccc2c2ccccc12`, 2.35% (inactive); with `O=C1N(C2CCCC2)C[C@@H]2C[C@@H](c3cn[nH]c3-c3ccc(Cl)cc3)N3CCC[C@@]123`, 7.84% (inactive). As for `COc1ccc(CN2C3CCC2CC(NC(=O)c2cc(OC)c(OC)c(OC)c2)C3)cc1` (configuration not stated), the figure is 9.16% (inactive); as for `Cc1ccc(S(=O)(=O)N(C)CC(=O)Nc2ncccc2C)cc1`, -0.45% (inactive); as for `CCCNC(=S)N1CC2(C)CN(C(=O)C(=O)OC)CC(C)(C1)C2=O`, 2.02% (inactive).

Turning to `CC(=O)N(c1ccccc1)c1nnc(-c2cnc(C)cn2)s1`, the inhibition was -6.48% (inactive).

One may read the inhibition as the change of the read-out against control, counted positive when it falls.
